High-throughput results (PubChem BioAssay)
Tgondii IFNg = blocks Toxoplasma gondii growth in the presence of IFN-gamma. Toxoplasma gondii growth in IFN-gamma-treated host cells; active compounds read low. activity change, negative = inhibition, % (no concentration beside the values). actives 3.8% (n = 69,000); in the data active means activity change below about -70%, passing the limit was not always enough;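 further: host cells are HeLa cells infected with Toxoplasma gondii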
Starred values were filed as active, the others as inactive; ! = not active in a repeat. The full list was thinned out, with hits kept by preference.

How did COc1cccc(NC(=O)CN2CCC3(CC2)N=C(c2ccc(Cl)cc2)C(=O)N3)c1 do in these assays?
Tgondii IFNg: 24

Results for CCOCC1c2c(ncn2C)CCN1Cc1cccnc1 (centres undefined) ?
Tgondii IFNg: -4

What do the screens show for `COc1cc2nccc(Oc3ccc(NC(=O)NC4CC4)c(Cl)c3)c2cc1C(N)=O`?
Tgondii IFNg: -43

What do the screens show for `COC(=O)c1c(NCCc2cccs2)c2ccc(F)cc2[nH]c1=O`?
Tgondii IFNg: -36

What do the screens show for `Oc1cc(-c2cccc(Cl)c2)cc2c1OCCN(CCn1cccc1)C2`?
Tgondii IFNg: -1

Results for CCN1c2cc(C)ccc2-n2cccc2C12CCN(C(=O)Nc1ccc(F)cc1F)CC2 ?
Tgondii IFNg: -21

Results for CCOc1ccc(-c2nc(Cc3noc(-c4ccccn4)n3)c(C)o2)cc1 ?
Tgondii IFNg: -22

Results for COc1ccc(CNC(=O)c2nc(N3CCOCC3)c3ccccc3n2)cc1 ?
Tgondii IFNg: -4

How did Cc1ccc(S(=O)(=O)NCCNc2nccc(C(F)(F)F)n2)cc1 do in these assays?
Tgondii IFNg: 37

Results for CCc1cnc(N2[C@H](C#N)[C@@H](c3ccc(C#Cc4ccccc4F)cc3)[C@H]2CO)s1 ?
Tgondii IFNg: -75*

How did COc1c(C)cc(-c2nccc(C)n2)cc1C do in these assays?
Tgondii IFNg: 10

Results for Cc1cc(CC(=O)N2CCCC(OCc3ccccn3)C2)on1 (centres undefined) ?
Tgondii IFNg: -3

What do the screens show for `COc1ccc(S(=O)(=O)NC(C)C)cc1N`?
Tgondii IFNg: -21

What do the screens show for `CCOc1cccc(C2c3[nH]c4ccccc4c3CCN2C(=O)c2ccc(OC)c(OC)c2)c1` (centres undefined)?
Tgondii IFNg: -89*

How did CN1CCN(C(=O)c2cc3cccnc3n(Cc3ccc(F)cc3)c2=O)CC1 do in these assays?
Tgondii IFNg: 28

How did Clc1cc2c(c(CSc3ccccc3C3=NCCCN3)c1)OCOC2 do in these assays?
Tgondii IFNg: 38

How did CC(C)N(C(=O)NC(=O)c1csnn1)C(C)C do in these assays?
Tgondii IFNg: 12

How did Cc1ccc(S(=O)(=O)c2nc(/C=C3/N(C)c4ccccc4C3(C)C)sc2Cl)cc1 do in these assays?
Tgondii IFNg: 7

How did CSCC[C@@H]1NC(=O)[C@@H]2CCCN2C1=O do in these assays?
Tgondii IFNg: 10

Results for COc1cccc2c(=O)c(C/C=C(/C)Cl)c(C)[nH]c12 ?
Tgondii IFNg: -81*

What do the screens show for `COc1ccc(-c2nc(N3CCN(c4ccc(C)cc4C)CC3)c3ccccc3n2)cc1`?
Tgondii IFNg: 49

What do the screens show for `O=c1c2ccccc2n(Cc2ccc(F)cc2)c2ccccc12`?
Tgondii IFNg: -81*

Results for CN1CCC(Cc2noc(CCn3cccc3)n2)CC1 ?
Tgondii IFNg: 0

Results for CCc1ccccc1NC(=O)c1nc(Nc2ccc(C)cc2)c2ccccc2n1 ?
Tgondii IFNg: -86*

How did Cn1c(=O)c(-c2nc(-c3ccccc3F)no2)c(O)c2ccccc21 do in these assays?
Tgondii IFNg: 51

Results for Cc1cc(Br)c2c(c1)c(N=NC(N)=S)c(O)n2C ?
Tgondii IFNg: -31

How did O=c1cc(-c2ccccc2)c2cc(Cl)c(O)cc2o1 do in these assays?
Tgondii IFNg: -1

What do the screens show for `CO[C@H]1CN(C(=O)CCc2nc3ccccc3[nH]2)CC[C@H]1N`?
Tgondii IFNg: -4

What do the screens show for `Cc1ccc(C)c(N2CCN(C(=O)c3ccc(-n4nc(C(F)(F)F)c5c4CCCC5)cc3)CC2)c1`?
Tgondii IFNg: 1

How did Cc1ccc(NC(=O)Cn2ncc3c(N4CCN(c5ccccn5)CC4)ncnc32)c(C)c1 do in these assays?
Tgondii IFNg: -56

Results for COc1cccc2c(=O)c3ccccc3oc12 ?
Tgondii IFNg: 39

How did CCCCOc1ccc(C(=O)NCCc2csc(-c3ccc(F)cc3)n2)cc1 do in these assays?
Tgondii IFNg: -62

What do the screens show for `CCOc1ccccc1N(Cc1nc(-c2ccccc2OC)oc1C)S(=O)(=O)c1cccs1`?
Tgondii IFNg: -20

What do the screens show for `CS(=O)(=O)N1CCC2(CC1)CN(Cc1nccs1)CCO2`?
Tgondii IFNg: 1

How did O=C(O)CSc1nc(Nc2ccccc2)nc(N2CCOCC2)n1 do in these assays?
Tgondii IFNg: -31

How did O=C(Nc1ccc2c(c1)OCCO2)c1c(O)c2cccnc2[nH]c1=O do in these assays?
Tgondii IFNg: inactive

How did CC(=O)N1CCC2(CC1)OC(=O)C(C)=C2C(=O)NCc1ccccc1Br do in these assays?
Tgondii IFNg: 99

How did Cc1oc(-c2ccc(NC(=O)/C=C/c3ccccc3)cc2)nc1Cn1cccn1 do in these assays?
Tgondii IFNg: -87*

Results for CCn1c(=O)c(-c2nc(-c3cccc(Cl)c3)no2)c(O)c2ccc(F)cc21 ?
Tgondii IFNg: -8

How did COc1ccc(C(=O)N2CCc3nc(N4CCCC(C)C4)[nH]c(=O)c3C2)cn1 (centres undefined) do in these assays?
Tgondii IFNg: 7

What do the screens show for `CC1N(Cc2cccnc2)C(=O)COC12CCN(Cc1cnn(C)c1)CC2` (centres undefined)?
Tgondii IFNg: 4

How did Cc1occc1C(=O)N1CCOCC2(CCN(c3ncccn3)C2)C1 (centres undefined) do in these assays?
Tgondii IFNg: -3

What do the screens show for `Cc1cc(NC(=O)Cc2cccs2)ccc1NC(=O)c1ccco1`?
Tgondii IFNg: 23

Results for CCOC(=O)Cn1cc(CN2CCCC2c2cc(C(C)C)on2)c2ccccc21 (centres undefined) ?
Tgondii IFNg: -42

What do the screens show for `Cc1cc(CN(C)Cc2ccc(-n3cccn3)cc2)n[nH]1`?
Tgondii IFNg: -3

What do the screens show for `C1=C(c2ccccc2)CC(c2ccccc2)=NN=C1c1ccccc1`?
Tgondii IFNg: -87*

Results for Cc1ccc(CNC(=O)Cn2ncc3c(N4CCC(C)CC4)ncnc32)cc1 ?
Tgondii IFNg: -94*

How did COC(=O)[C@@H]1C[C@H](C(=O)NCCn2ccc(C)n2)[C@H](c2ccccc2F)N1C do in these assays?
Tgondii IFNg: 10

What do the screens show for `Cc1cccc(S(=O)(=O)N2Cc3ccccc3C3(CCN(C)CC3)C2)c1`?
Tgondii IFNg: -26

How did CC1(C)CC[C@]2(C(=O)O)CC[C@]3(C)C(=CC[C@@H]4[C@@]5(C)CC[C@H](O)C(C)(C)[C@@H]5CC[C@]43C)[C@@H]2C1 do in these assays?
Tgondii IFNg: -72*!

What do the screens show for `CC(=O)N1CC(=O)N(c2ccccc2)CC12CCN(C(=O)N1CCCC1)C2` (centres undefined)?
Tgondii IFNg: 1

What do the screens show for `Cc1ccc(-c2cc(-c3ccccc3)nc3sc4c(c23)CCCC4)cc1`?
Tgondii IFNg: 33

What do the screens show for `COc1ccc(-c2nc(CN3CCCC3c3ccccn3)c(C)o2)cc1` (centres undefined)?
Tgondii IFNg: 7

What do the screens show for `Cc1cccc(-c2nc(CCNC(=O)c3ccco3)cs2)c1`?
Tgondii IFNg: 497

How did Clc1cccc(-c2nnc(-c3nc(NCCC4=CCCCC4)c4ccccc4n3)o2)c1 do in these assays?
Tgondii IFNg: -83*

What do the screens show for `CC(C)NC(=O)c1ccnc(N2CC(c3cccnc3)C2)c1`?
Tgondii IFNg: 7

What do the screens show for `CCCN1C(=O)CCc2cc(NS(=O)(=O)c3ccc(CC)cc3)ccc21`?
Tgondii IFNg: -82*

Results for COc1ccccc1-n1nnc(C(=O)NC2(C)CCS(=O)(=O)C2)c1C (centres undefined) ?
Tgondii IFNg: 1

How did Cc1ccc(C(=O)N2CCC[C@@]3(C(=O)N4CCOCC4)CN(c4ccccn4)C[C@H]3C2)cc1 do in these assays?
Tgondii IFNg: -33
